# Laboratory results published in PubChem BioAssay (NCI).
# About 79,000 compounds went through this panel and 15% of them were active in at least one assay; those are over-represented in the sample as a whole. A number with no mark means an inactive call. Active and inactive are the calls of the source. Rule as the data show it: active = growth inhibition above about 70%; inactive = the rest.
# Tests used:
# [1] = NCI Yeast Anticancer Drug Screen. Data for the rad52 strain (AID 147);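 also: 0% = growth of vehicle-treated control cultures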; settings: S. cerevisiae rad52 mutant growth inhibition, stronger effect = higher value
# Summary of the method: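 Yeast strain carrying a DNA damage repair alteration was exposed to test compounds. Growth inhibition was measured relative to vehicle-treated controls.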
# [2] = NCI Yeast Anticancer Drug Screen. Data for the wt1 strain (AID 149);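 also: 0% = growth of vehicle-treated wt1 cultures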; settings: S. cerevisiae wt1 strain (SPY 50644) growth inhibition, stronger effect = higher value
# Summary of the method: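 Growth inhibition read against vehicle controls after compound exposure of the wt1 yeast strain.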
# [3] = NCI Yeast Anticancer Drug Screen. Data for the rad50EPP+ strain (AID 151);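 also: 0% = growth of vehicle-treated control cultures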; settings: S. cerevisiae rad50 mutant strain, stronger effect = higher value
# Summary of the method: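 Yeast strain carrying rad50 alteration (rad50EPP+) exposed to compounds; growth inhibition measured relative to vehicle-treated controls.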
# [4] = NCI Yeast Anticancer Drug Screen. Data for the mgt1 strain (AID 153); settings: S. cerevisiae mgt1 mutant growth inhibition, stronger effect = higher value
# Summary of the method: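 Yeast mgt1 strain (DNA repair/cell-cycle alteration panel) exposed to compounds; growth inhibition measured relative to vehicle-treated controls.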
# [5] = NCI Yeast Anticancer Drug Screen. Data for the rad50 strain (AID 155);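 also: 0% = growth of vehicle-only cultures of the same strain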; settings: S. cerevisiae rad50 strain growth inhibition, stronger effect = higher value
# Summary of the method: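 Readout: growth inhibition relative to vehicle-treated cultures. Compound exposure was carried out in a genetically defined yeast strain deficient in DNA damage repair.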
# [6] = NCI Yeast Anticancer Drug Screen. Data for the mec2-1 strain (AID 157); settings: S. cerevisiae mec2-1 strain, stronger effect = higher value
# Summary of the method: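 mec2-1 yeast strain, carrying an alteration in DNA damage repair or cell cycle control, was exposed to compounds; growth inhibition was measured relative to vehicle-treated controls.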
# [7] = NCI Yeast Anticancer Drug Screen. Data for the rad14 strain (AID 159);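 also: 0% = growth of vehicle-treated control cultures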; settings: S. cerevisiae rad14 strain growth inhibition, stronger effect = higher value
# Summary of the method: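 Growth inhibition vs vehicle controls; genetically altered yeast strain (DNA damage repair defect) treated with test compounds.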
# [8] = NCI Yeast Anticancer Drug Screen. Data for the sgs1 mgt1 strain (AID 161);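 also: 0% = growth of cultures given vehicle only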; settings: S. cerevisiae sgs1 mgt1 strain, stronger effect = higher value
# Summary of the method: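 Yeast cells carrying a defined DNA-repair defect were exposed to test compounds. Growth inhibition was measured relative to vehicle-treated controls.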
# [9] = NCI Yeast Anticancer Drug Screen. Data for the CLN2oe strain (AID 163);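 also: 0% = growth of vehicle-only control cultures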; settings: S. cerevisiae CLN2oe strain, stronger effect = higher value
# Summary of the method: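 Yeast cells carrying a defined cell-cycle control alteration were exposed to test compounds. Growth inhibition was scored against vehicle-treated control cultures.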
# [10] = NCI Yeast Anticancer Drug Screen. Data for the cln2 rad14 strain (AID 165);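 also: 0% = growth equal to vehicle treated cultures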; settings: S. cerevisiae cln2 rad14 strain, stronger effect = higher value
# Summary of the method: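 Yeast carrying cln2 and rad14 alterations (cell cycle control and DNA damage repair) were exposed to compounds. Growth inhibition was measured against vehicle-treated controls.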
# [11] = NCI Yeast Anticancer Drug Screen. Data for the bub3 strain (AID 167); settings: S. cerevisiae bub3 mutant strain, stronger effect = higher value
# Summary of the method: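 Readout: yeast growth inhibition, expressed relative to vehicle-only wells. The test organism is a mutant strain from a panel with lesions in DNA repair or checkpoint genes.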
# [12] = NCI Yeast Anticancer Drug Screen. Data for the wt2 strain (AID 169);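 also: 0% = growth of vehicle-treated yeast cultures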; settings: S. cerevisiae wt2 strain growth inhibition, stronger effect = higher value
# Summary of the method: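 Yeast cells were exposed to test compounds, and growth inhibition was measured relative to vehicle-treated controls.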
# [13] = NCI Yeast Anticancer Drug Screen. Data for the mlh1 strain (AID 171);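 also: 0% = growth of vehicle-treated control cultures of the same strain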; settings: S. cerevisiae mlh1 strain growth inhibition, stronger effect = higher value
# Summary of the method: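 Yeast carrying a defined genetic alteration in DNA damage repair or cell cycle control were exposed to test compounds. Growth inhibition was measured relative to vehicle-treated controls.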
# [14] = NCI Yeast Anticancer Drug Screen. Data for the sgs1 strain (AID 173);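 also: 0% = growth of vehicle-only control cultures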; settings: S. cerevisiae sgs1 mutant, stronger effect = higher value
# Summary of the method: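 Yeast mutant strains carrying defined defects in DNA damage repair or cell cycle control were exposed to test compounds. Growth inhibition was scored against vehicle-treated controls.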
# [15] = NCI Yeast Anticancer Drug Screen. Data for the mlh1 rad18 strain (AID 175); settings: S. cerevisiae mlh1 rad18 strain growth inhibition, stronger effect = higher value
# Summary of the method: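 Growth inhibition of the yeast strain was measured after compound exposure and expressed relative to vehicle-treated controls. The strain carries defined defects in DNA damage repair.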
# [16] = NCI Yeast Anticancer Drug Screen. Data for the rad18 strain (AID 177); settings: S. cerevisiae rad18 mutant growth inhibition, stronger effect = higher value
# Summary of the method: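 Yeast carrying a defined DNA damage repair alteration were exposed to compounds. Growth inhibition was expressed relative to vehicle-treated controls.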
# [17] = at 5.0 µM (retest, dose inferred, filed as 0.5)
# [18] = at 50.0 µM (retest, dose inferred, filed as 5.0)
smiles,measurement,setting,value
CC(C)OC(=O)NNc1cccc(Cl)c1,growth inhibition,[1]; at 1.2 µM,1%
same,growth inhibition,[1]; at 3.7 µM,10%
same,growth inhibition,[1]; at 11.0 µM,57%
same,growth inhibition,[1]; at 33.0 µM,96% (active)
same,growth inhibition,[1]; at 100.0 µM,97% (active)
same,growth inhibition,[2]; at 1.2 µM,1%
same,growth inhibition,[2]; at 3.7 µM,8%
same,growth inhibition,[2]; at 11.0 µM,35%
same,growth inhibition,[2]; at 33.0 µM,95% (active)
same,growth inhibition,[2]; at 100.0 µM,96% (active)
same,growth inhibition,[3]; at 1.2 µM,6%
same,growth inhibition,[3]; at 3.7 µM,33%
same,growth inhibition,[3]; at 11.0 µM,93% (active)
same,growth inhibition,[3]; at 33.0 µM,98% (active)
same,growth inhibition,[3]; at 100.0 µM,98% (active)
same,growth inhibition,[4]; at 1.2 µM,0%
same,growth inhibition,[4]; at 3.7 µM,7%
same,growth inhibition,[4]; at 11.0 µM,87% (active)
same,growth inhibition,[4]; at 33.0 µM,98% (active)
same,growth inhibition,[4]; at 100.0 µM,99% (active)
same,growth inhibition,[5]; at 1.2 µM,4%
same,growth inhibition,[5]; at 3.7 µM,26%
same,growth inhibition,[5]; [17],13%
same,growth inhibition,[5]; at 11.0 µM,98% (active)
same,growth inhibition,[5]; at 33.0 µM,98% (active)
same,growth inhibition,[5]; [18],95% (active)
same,growth inhibition,[5]; at 50.0 µM,96.1% (active)
same,growth inhibition,[5]; at 100.0 µM,97% (active)
same,growth inhibition,[6]; at 1.2 µM,0%
same,growth inhibition,[6]; at 3.7 µM,11%
same,growth inhibition,[6]; [17],21%
same,growth inhibition,[6]; at 11.0 µM,55%
same,growth inhibition,[6]; at 33.0 µM,96% (active)
same,growth inhibition,[6]; [18],96% (active)
same,growth inhibition,[6]; at 50.0 µM,99.2% (active)
same,growth inhibition,[6]; at 100.0 µM,98% (active)
same,growth inhibition,[7]; at 1.2 µM,4%
same,growth inhibition,[7]; at 3.7 µM,12%
same,growth inhibition,[7]; at 11.0 µM,76% (active)
same,growth inhibition,[7]; at 33.0 µM,98% (active)
same,growth inhibition,[7]; at 100.0 µM,98% (active)
same,growth inhibition,[8]; [17],27%
same,growth inhibition,[8]; [18],98% (active)
same,growth inhibition,[8]; at 50.0 µM,96.8% (active)
same,growth inhibition,[9]; at 1.2 µM,-7%
same,growth inhibition,[9]; at 3.7 µM,-6%
same,growth inhibition,[9]; at 11.0 µM,17%
same,growth inhibition,[9]; at 33.0 µM,53%
same,growth inhibition,[9]; at 100.0 µM,84% (active)
same,growth inhibition,[10]; [17],51%
same,growth inhibition,[10]; [18],99% (active)
same,growth inhibition,[10]; at 50.0 µM,97.8% (active)
same,growth inhibition,[11]; at 1.2 µM,3%
same,growth inhibition,[11]; at 3.7 µM,44%
same,growth inhibition,[11]; [17],83% (active)
same,growth inhibition,[11]; at 11.0 µM,98% (active)
same,growth inhibition,[11]; at 33.0 µM,98% (active)
same,growth inhibition,[11]; [18],98% (active)
same,growth inhibition,[11]; at 50.0 µM,99% (active)
same,growth inhibition,[11]; at 100.0 µM,98% (active)
same,growth inhibition,[12]; at 1.2 µM,1%
same,growth inhibition,[12]; at 3.7 µM,13%
same,growth inhibition,[12]; at 11.0 µM,80% (active)
same,growth inhibition,[12]; at 33.0 µM,97% (active)
same,growth inhibition,[12]; at 100.0 µM,98% (active)
same,growth inhibition,[13]; at 1.2 µM,-1%
same,growth inhibition,[13]; at 3.7 µM,4%
same,growth inhibition,[13]; at 11.0 µM,55%
same,growth inhibition,[13]; at 33.0 µM,98% (active)
same,growth inhibition,[13]; at 100.0 µM,99% (active)
same,growth inhibition,[14]; at 1.2 µM,2%
same,growth inhibition,[14]; at 3.7 µM,23%
same,growth inhibition,[14]; at 11.0 µM,97% (active)
same,growth inhibition,[14]; at 33.0 µM,98% (active)
same,growth inhibition,[14]; at 100.0 µM,98% (active)
same,growth inhibition,[15]; [17],69%
same,growth inhibition,[15]; [18],96% (active)
same,growth inhibition,[15]; at 50.0 µM,98% (active)
same,growth inhibition,[16]; at 1.2 µM,9%
same,growth inhibition,[16]; at 3.7 µM,61%
same,growth inhibition,[16]; at 11.0 µM,98% (active)
same,growth inhibition,[16]; at 33.0 µM,98% (active)
same,growth inhibition,[16]; at 100.0 µM,98% (active)
